Measured values: PubChem BioAssay (Tox21)
Results filed as inconclusive are left out. The source made the active and inactive calls. The call rests on the fitted dose curve; in most records, active means well fitted cell-killing curve with a large enough effect in the repeat runs; inconclusive means weak or mixed curves, or effect the other way; inactive means flat fitted curve, though single readings scatter.

Test: qHTS RealTime-Glo MT Cell Viability Assay in HepG2 cells - 40 hour (AID 1224870); further: nearly all actives have a fitted effect of over 50% in size
Conditions: RealTime-Glo luminescence; series mostly up to 76.8 µM; activity change, negative = cytotoxic: at the top concentration
Source text: National Center for Advancing Translational Sciences [NCATS]
NIH Chemical Genomics Center [NCGC]
U.S. Environmental Protection Agency [EPA]
National Institutes of Environmental Health Sciences [NIEHS]
National Toxicology Program [NTP]
U.S. Food and Drug Administration [FDA]
Measure of cell viability is critical in the cell-base assay. Analysis of cell viability is necessary for the characterization of cell responses to cytotoxic drugs and environmental stress. A RealTime-Glo MT Cell Viability Assay to monitor cell viability in real time of continues cell culture during 40 hours of compound treatment was used to screen Tox21 10K library compounds in HepG2 cells. The RealTime-Glo MT Cell Viability Assay is a nonlytic, homogeneous, bioluminescent method to measure cell viability in real time using a simple, plate-based method. The assay involves adding NanoLuc luciferase and a cell-permeant prosubstrate to cells in culture. Viable cells reduce the proprietary prosubstrate to generate a substrate for NanoLuc luciferase. This substrate diffuses from cells into the surrounding culture medium, where it is rapidly used by the NanoLuc Enzyme to produce a luminescent signal. The signal correlates with the number of viable cells, making the assay well suited for cytotoxicity studies.
Tox21 Assay Protocol Summary:
The mixture of HepG2 cell suspension and reagents were dispensed at 600cells/6 ul/well in 1536-well tissue culture treated black solid bottom plates using a Multidrop dispenser. After the assay plates were incubated at a 37 C/5% CO2 incubator for 5 hours, 23 nL of compounds dissolved in DMSO, positive and negative controls was transferred to the assay plate by a pintool work station. The plates were incubated at 37 C for 40 hours. The luminescence intensity were measured at 0h, 8h, 16h, 24h, 32h and 40h time points using ViewLux plate reader during compound treatment.
On the % scale 0 is the no-effect control and ±100 the full control effect; potency means the concentration at half of the fitted maximal effect.

SMILES | activity change, negative = cytotoxic | Potency
CC(C)[C@H]1CC[C@@H](C)CC1=O | 0.193% (inactive) | 
O=C1NC(=O)C2CC=CCC12 (stereo not given) | 2.1% (inactive) | 
COc1ccc2cc1Oc1cc3c(cc1OC)CC[N+](C)(C)[C@H]3Cc1ccc(cc1)Oc1c(OC)c(OC)cc3c1[C@@H](C2)[N+](C)(C)CC3 |  | 16.9 µM (active)
CC(C)COC(=O)c1ccc(N)cc1 | 3.3% [at 35.3 µM] (inactive) | 
Cc1nc(C2CCCCC2)c(-c2ccc(S(N)(=O)=O)c(F)c2)o1 | -3.53% [at 35.3 µM] (inactive) | 
C=CCOCC(O)CO (stereo not given) | 0.29% (inactive) | 
CC(=O)Nc1ccc(OCC(O)CNC(C)C)cc1 (stereo not given) | 0.522% [at 35.3 µM] (inactive) | 
CCCCCCC1CCC(=O)O1 (stereo not given) | 0.838% (inactive) | 
CCCCCCCCCCOc1cc2c(=O)c(C(=O)OCC)c[nH]c2cc1OCC | 0.617% [at 6.97 µM] (inactive) | 
C=CCCC(=O)O | 1.51% (inactive) | 
CC(C)CCCO | 2.3% (inactive) | 
CC[N+](CC)(CC(=O)Nc1c(C)cccc1C)Cc1ccccc1 (tested in a mixture with another compound) | -1.14% [at 35.3 µM] (inactive) | 
Cc1coc2ccccc2c1=O | 1.61% [at 35.3 µM] (inactive) | 
CC(=O)OCC(=O)[C@@]1(O)[C@H](C)C[C@H]2[C@@H]3CCC4=CC(=O)C=C[C@]4(C)[C@@]3(F)[C@@H](O)C[C@@]21C | -1.89% [at 35.3 µM] (inactive) | 
c1ccc(Cc2ccccc2)cc1 | 1.65% (inactive) | 
Cc1ccc(C(=O)c2ccccc2)cc1 | 0.361% (inactive) | 
Cc1onc(-c2c(Cl)cccc2Cl)c1C(=O)Cl | 3.48% [at 35.3 µM] (inactive) | 
O=Cc1cccc(Br)c1 | -1.31% (inactive) | 
c1ccc(CCc2ccccc2)cc1 | 0.375% (inactive) | 
Cc1ncc(COP(=O)(O)O)c(C=O)c1O | 3.61% [at 35.3 µM] (inactive) | 

SMILES | activity change, negative = cytotoxic | Potency
CN1[C@@H]2CC[C@H]1CC(OC(=O)C(O)c1ccccc1)C2 (stereo not given in full) | 0.194% [at 35.3 µM] (inactive) | 
CO/N=C(\C(=O)N[C@@H]1C(=O)N2C(C(=O)O)=C(CSc3nc(=O)c(O)nn3C)CS[C@H]12)c1csc(N)n1 | 0.369% [at 35.3 µM] (inactive) | 
COCCOC[C@H](CC1(C(=O)NC2CCC(C(=O)O)CC2)CCCC1)C(=O)Oc1ccc2c(c1)CCC2 (stereo not given in full) | 0.316% (inactive) | 
CC(CC=O)CC(C)(C)C (stereo not given) | -2.07% (inactive) | 
Cc1nc2ccc(CN(C)c3ccc(C(=O)N[C@@H](CCC(=O)O)C(=O)O)s3)cc2c(=O)[nH]1 | 2.11% [at 35.3 µM] (inactive) | 
CC(C)(C)C(=O)Oc1ccc(S(=O)(=O)Nc2ccccc2C(=O)NCC(=O)O)cc1 | 11.6% [at 35.3 µM] (inactive) | 
CCC(C(=O)NC(=O)NC(C)=O)c1ccccc1 (stereo not given) | -2.81% [at 35.3 µM] (inactive) | 
CC(=O)c1ccc2ccccc2c1 | 0.654% (inactive) | 
OCCCCCO | 1.1% (inactive) | 
CC1=C(C/C=C(\C)CCC[C@H](C)CCC[C@H](C)CCCC(C)C)C(=O)c2ccccc2C1=O | 3.7% [at 35.3 µM] (inactive) | 
CCN(Cc1ccccc1)c1ccccc1 | -2.29% (inactive) | 
CC(C)C1CCC(O)CC1 (stereo not given) | -0.622% (inactive) | 
C[C@H]1C[C@H]2[C@@H]3CCC4=CC(=O)C=C[C@]4(C)[C@H]3C(=O)C[C@]2(C)[C@@]1(O)C(=O)CO | 0.51% [at 35.3 µM] (inactive) | 
CC(=O)Oc1cccc(C)c1 | 3.13% [at 35.3 µM] (inactive) | 
C=C[Si](OC(C)=O)(OC(C)=O)OC(C)=O | 0.124% (inactive) | 
CCCC(=O)O[C@]1(C(=O)CC)CC[C@H]2[C@@H]3CCC4=CC(=O)CC[C@]4(C)[C@H]3[C@@H](O)C[C@@]21C | -14.7% [at 35.3 µM] (inactive) | 
CN(C)[C@@H]1C(=O)C(C(=O)NCN2CCCC2)=C(O)[C@@]2(O)C(=O)C3=C(O)c4c(O)cccc4[C@@](C)(O)C3C[C@@H]12 (stereo not given in full) | 1.8% [at 35.3 µM] (inactive) | 
COc1cc2c(cc1OC)-c1cc3ccc(OC)c(OC)c3c[n+]1CC2 | -5.55% (inactive) | 
CCN1C=CN(C)C1C (stereo not given) | -1.46% (inactive) | 
COc1ccccc1OCC1CNC(=O)O1 (stereo not given) | -1.09% [at 35.3 µM] (inactive) | 
